Rows were chosen to be rich in hits. Some 19% of all compounds tested hit in one or more screens of this group.
RORgamma inh: inhibitors of mouse ROR gamma transcriptional activity; actives 5.4% (n = 310,000); Potency, µM (highest dose often 53.6 µM), for the others: at the top dose activity change, negative = inhibition, most hits filed as inhibitors; AID 2551; Drosophila S2 Gal4-RORgamma UAS-luciferase reporter, 20 h; P51450; further: nearly all actives have a fitted effect of over 60% in size
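Compounds are pin-transferred onto Drosophila Schneider cells expressing a copper-inducible Gal4–ROR gamma transactivation domain fusion. After 1 hr, copper sulfate is added to 700 uM final; luciferase is read 20 hr later.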
VP16 counter: counter-screen for ROR gamma inhibitors: Gal4-VP16 reporter | actives 3.5% (n = 310,000) | Potency, µM (top dose mostly 53.6 µM), for the others: at the highest dose activity, negative = inhibition, usual class: inhibitors | AID 2546 | Drosophila S2 Gal4-VP16 UAS-luciferase, luminescence, 20 h;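 further: Gal4-VP16 expression switched on by copper sulfate through the metallothionein promoter; nearly all actives have a fitted effect of over 50% in size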
DT40 TDP1 CPT: growth inhibition of DT40 Tdp1-/-;hTDP1 cells with camptothecin (screen for TDP1 inhibitors). AID 686979. actives 12% (n = 420,000). chicken DT40 Tdp1-/-;hTDP1 cells + 20 nM CPT, ATP luminescence, 48 h. Potency, µM (titrated, usually from 46.2 µM), inactives show top-dose activity change, negative = growth inhibition, usual class: inhibitors; further: nearly all actives have a fitted effect of over 55% in size
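Cell growth measured by CellTiter-Glo luminescence after a minimum 48 h, 37 C compound exposure with 20 nM CPT in Tdp1-knockout DT40 cells stably expressing hTDP1, seeded 400/well; qHTS titration format.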
TDP1 block: TDP1 (human) enzyme inhibition | recombinant TDP1, AlphaScreen DNA substrate cleavage | AID 485290 | actives 0.28% (n = 350,000) | Potency, µM (doses to about 130 µM), for the others: at the highest dose activity change, negative = inhibition, usual class: inhibitors | Q9NUW8; further: nearly all actives have a fitted effect of over 40% in size
Target sequence (Q9NUW8 whole entry, looked up): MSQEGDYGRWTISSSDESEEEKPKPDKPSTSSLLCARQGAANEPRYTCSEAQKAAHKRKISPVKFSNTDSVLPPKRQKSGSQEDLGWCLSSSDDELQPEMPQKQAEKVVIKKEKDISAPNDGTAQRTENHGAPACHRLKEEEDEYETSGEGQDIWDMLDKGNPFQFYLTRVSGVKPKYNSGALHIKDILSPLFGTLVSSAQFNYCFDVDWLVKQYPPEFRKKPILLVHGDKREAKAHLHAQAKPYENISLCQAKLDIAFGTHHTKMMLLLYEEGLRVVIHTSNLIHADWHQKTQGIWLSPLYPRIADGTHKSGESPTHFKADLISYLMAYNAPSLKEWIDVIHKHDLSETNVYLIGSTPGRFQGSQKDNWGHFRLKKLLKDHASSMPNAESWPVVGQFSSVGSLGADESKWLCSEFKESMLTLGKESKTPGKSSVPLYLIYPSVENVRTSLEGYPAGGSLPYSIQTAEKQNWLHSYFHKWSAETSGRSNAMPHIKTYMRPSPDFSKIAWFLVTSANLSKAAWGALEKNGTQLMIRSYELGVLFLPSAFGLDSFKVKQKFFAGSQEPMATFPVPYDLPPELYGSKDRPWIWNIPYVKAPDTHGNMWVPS
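Steps: enzyme plus compound, 15 min RT; add biotin/phosphotyrosine-FITC oligonucleotide (15 nM final), react 5 min; add donor/acceptor beads (10 ug/ml final), 10 min; read AlphaScreen. Tdp1 at 1 nM final.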
DT40 TDP1 no CPT: qHTS for Inhibitors of human tyrosyl-DNA phosphodiesterase 1 (TDP1): qHTS in cells in absence of CPT. DT40 Tdp1-/- hTDP1 cells, no CPT, ATP luminescence, 48 h. Potency, µM (series often up to 46.2 µM), without a hit: at the highest dose activity change, negative = growth inhibition, hits mostly inhibitors. actives 15% (n = 420,000); further: nearly all actives have a fitted effect of over 55% in size
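Readout: luminescence from CellTiter-Glo after 30 min in the dark at RT. Cells: DT40 Tdp1-/- with stable hTDP1, 400/well. Exposure: compounds alone, ≥48 hr, 37 °C.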
An asterisk follows results filed as active; ? = inconclusive; / = no result given; [ ] = remark or other dose. The call rests on the fitted dose curve; in most records, active means well fitted curve in the direction sought with a large enough effect; inconclusive means small, poorly fitted or top-dose-only effect, or another doubt; inactive means no such curve, though single readings can be large; an effect the other way counts as inactive or inconclusive. On the % scale 0 is the no-effect control and ±100 the full control effect; potency means the concentration at half of the fitted maximal effect.

SMILES	RORgamma inh	VP16 counter	DT40 TDP1 CPT	TDP1 block	DT40 TDP1 no CPT
COc1cc(NC(=O)Cn2c(=O)n(CC3CCCO3)c(=O)c3cc(OC)c(OC)cc32)cc(OC)c1 (stereo unspecified)	17%	-13%	-26%	-4%[12.3 µM]	-6%
COc1ccc2cc(CCNC(=O)c3ccc4c(c3)OCO4)c(=O)[nH]c2c1	?	1%	?	3%	?
COC(=O)c1cn[nH]c1NC(=S)Nc1ccccc1C	5.6µM*	?	-26%	8%	-7%
COc1ccc(CN(C)C(C)C(=O)Nc2ccc([N+](=O)[O-])cc2Cl)cc1OC (stereo unspecified)	?	?	26µM*	6%	9.2µM*
Clc1ccc(CSc2ccc(-c3cccs3)nn2)cc1	/	/	0%	-5%	-1%
O=C(COC(=O)c1ccccc1[N+](=O)[O-])c1ccc2c(c1)OCO2	/	/	-5%	1%	-5%
COc1ccc(/C=N/n2cnc3scc(-c4cccs4)c3c2=O)cc1OC	31%	3%	18µM*	-4%	?
O=C(CC1CC2CCC1C2)N1CCN(S(=O)(=O)c2ccccc2[N+](=O)[O-])CC1 (stereo unspecified)	/	/	?	3%	?
Cc1c(-c2nc3ccccc3[nH]2)cnn1C	/	/	19%	1%	15%
O=C(COc1cccc(Br)c1)N/N=C/C(=O)c1ccccc1	-36%	?	-29%	5%	?
CCc1cccc2c1Sc1ccccc1CC2N1CCNCC1 (stereo unspecified)	/	/	16µM*	/	16µM*
Oc1[nH]c2ccccc2c1N=Nc1cccc(Cl)c1	-12%	-13%	2%	/	0%
CC(=O)c1ccc(NC(=O)c2cc3sccc3n2Cc2ccc(Cl)cc2)cc1	/	/	16µM*	4%	16µM*
COc1ccccc1C(CCNCc1ccc(N(C)C)cc1)c1ccc(OC(C)C)cc1 (stereo unspecified)	?	-15%	21µM*	/	7.3µM*
O=C(O)COc1ccc(/C=N/NC(=O)/C(=C/C=C/c2ccccc2)NC(=O)c2ccccc2)cc1	-3%	5%	-8%	/	17%
CN(C)C(=O)CSc1nnc(NC(=O)CCc2ccccc2)s1	30%	4%	-11%	1%	-2%
Cn1c(=O)c2c(SCC(=O)NCc3ccco3)nc(-c3cccc(F)c3)nc2n(C)c1=O	/	/	-12%	0%	-9%
CCC(C)Sc1ccc([C@@H]2[C@H]3C(=O)N(CC)C(=O)[C@H]3[C@]3(C(=O)OC)CCCCN23)cc1 (stereo partly specified)	/	/	?	0%	16µM*
CCN(CC)c1ccc(/C=N/NC(=O)c2cccc(S(=O)(=O)Nc3ccccc3OC)c2)c(O)c1	2.5µM*	4.5µM*	3.3µM*	11%	2.9µM*
CCOC(=O)CN(C(=O)CSc1nnc2c(n1)[nH]c1ccc(F)cc12)c1ccccc1	40%	-5%	21µM*	6%	?
O=C(NCc1ccc(F)cc1)C1CCN(S(=O)(=O)c2ccc(N3CCCC3=O)cc2)CC1	/	/	?	/	16µM*
Cn1cnnc1SCC(=O)Nc1ccc2nc(SCc3ccccc3)sc2c1	28%	-6%	?	9%	?
CCOC(=O)c1cc(-c2ccc(C)cc2)n(CCC(=O)NCCc2ccc(C)cc2)c1C	/	/	?	-1%	18µM*
CCc1cc(-c2n[nH]c(C)c2-c2nc3ccccc3n2C)c(O)c(CN2CCN(C)CC2)c1O	11%	-4%	-18%	12%	-10%
CCOc1cccc(C(=O)Nc2ccc3oc(-c4ccc(C(C)(C)C)cc4)nc3c2)c1	/	/	?	3%[12.3 µM]	2.9µM*
Cc1occc1C(=O)N/N=C/c1ccc2c(c1)OCO2	7.9µM*	?	?	-1%	?
COC(=O)[C@]12CCCCC=C1N(Cc1cccc3ccccc13)C(=O)[C@H](CC(=O)N1CCC(c3ccccc3)CC1)C2	/	/	?	/	15µM*
CC(C)(C)c1ccc(N/N=C(\C#N)S(=O)(=O)C(C)(C)C)cc1	3%	4%	4.6µM*	2%	?
COc1cc(OC)cc(C(=O)NCCCCNC(=O)c2cc(OC)cc(OC)c2)c1	/	/	2%	/	-19%
